Reference: PubChem BioAssay (Tox21)
Results filed as inconclusive are left out. Active and inactive are the calls of the source. Unless noted, calls follow the shape of the full dose curve.

Columns and labels:
[1] = Nuclear factor erythroid 2-related factor 2/antioxidant responsive element (Nrf2/ARE) small molecule agonists: qHTS cell viability counter screen in human keratinocytes (AID 1919968; active = well fitted curve in the direction sought with a large enough effect in the repeat runs; an effect the other way counts as inactive or inconclusive; also: nearly all actives have a fitted effect of over 55% in size)
Summary of the method: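 Stably transfected HaCaT (KeratinoSens), 1,500/well. Test agents in DMSO were applied for 23 h, 37 C/5% CO2. CellTiter-Fluor was incubated 1 h before the fluorescence read.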

[2] = Nuclear factor erythroid 2-related factor 2/antioxidant responsive element (Nrf2/ARE) small molecule agonists: luciferase reporter gene qHTS assay in human keratinocytes (AID 1919969); also: nearly all actives have a fitted effect of over 35% in size
[3] = target: Gonadotropin-releasing hormone receptor (Homo sapiens) (UniProt P30968); test: Human gonadotropin-releasing hormone receptor (GnRHR) small molecule agonists, calcium flux assay in GnRHR-HEK293 cells (AID 1920063); also: nearly all actives have a fitted effect of over 35% in size
Sequence of Gonadotropin-releasing hormone receptor (Homo sapiens) (P30968 whole entry, looked up): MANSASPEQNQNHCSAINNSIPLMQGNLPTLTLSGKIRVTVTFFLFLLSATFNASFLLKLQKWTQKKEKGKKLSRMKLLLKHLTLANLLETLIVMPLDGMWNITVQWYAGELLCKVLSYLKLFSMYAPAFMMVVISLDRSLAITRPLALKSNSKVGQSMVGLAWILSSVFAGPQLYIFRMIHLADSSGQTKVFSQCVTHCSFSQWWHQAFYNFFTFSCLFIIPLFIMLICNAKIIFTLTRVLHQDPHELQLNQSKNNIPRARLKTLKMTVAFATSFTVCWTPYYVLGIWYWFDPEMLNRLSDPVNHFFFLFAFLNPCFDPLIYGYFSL
Summary of the method: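 Stable human GnRHR HEK293 line. 18 h plating, then calcium dye for 1 h at 37 C. Agonist-mode compound addition from DMSO stocks; fluorescence monitored 3 min.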

[4] = target: KiSS-1 receptor (Homo sapiens) (UniProt Q969F8); test: Human kisspeptin (KISS1R) small molecule agonists, calcium flux assay in KISS1R-HEK293 cells (AID 1920064; active = well fitted curve in the direction sought with a large enough effect in the repeat runs; an effect the other way counts as inactive or inconclusive)
Sequence of KiSS-1 receptor (Homo sapiens) (Q969F8 whole entry, looked up): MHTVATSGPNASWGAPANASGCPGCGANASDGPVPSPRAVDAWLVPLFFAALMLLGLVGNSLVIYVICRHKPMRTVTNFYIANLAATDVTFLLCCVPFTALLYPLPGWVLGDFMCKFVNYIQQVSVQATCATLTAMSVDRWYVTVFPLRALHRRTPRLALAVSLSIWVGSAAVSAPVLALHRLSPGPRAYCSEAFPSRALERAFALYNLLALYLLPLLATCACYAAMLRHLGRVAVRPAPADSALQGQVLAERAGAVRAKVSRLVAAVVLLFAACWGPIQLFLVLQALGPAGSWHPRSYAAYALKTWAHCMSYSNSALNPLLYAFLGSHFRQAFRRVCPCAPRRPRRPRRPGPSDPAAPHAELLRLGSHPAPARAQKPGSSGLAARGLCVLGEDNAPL
Summary of the method: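 After overnight (18 h) culture at 37 C/5% CO2, human KISS1R-HEK293 cells received calcium dye for 1 h, then test compound; emission at 540 nm (excitation 480 nm) was tracked for 3 min.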

[5] = G protein-coupled receptor (GPCR) small molecule agonists, calcium flux assay: HEK293 wild type cell line counter screen (AID 1920065)
Summary of the method: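 Following 18 h incubation at 37 C/5% CO2, plates got calcium dye for 1 h; compounds, ATP or DMSO were then pinned in and fluorescence followed kinetically (480/540 nm).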

[6] = p53 small molecule agonists, cell-based qHTS assay with human liver microsomes (AID 1963577)
Summary of the method: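 Fluorescence of the beta-lactamase reporter in p53RE-bla cells, detected with LiveBLAzer substrate (2 h, room temperature, dark), served as the read-out after 16 h compound exposure at 37 C with human liver microsomes and NADPH, each 0.5 mg/mL final.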

[7] = p53 small molecule agonists, cell-based qHTS assay with rat liver microsomes (AID 1963578)
Summary of the method: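 Cells carrying a p53 response element–beta-lactamase reporter were plated and rested 5 h, then dosed with compound in DMSO plus rat liver microsomes and NADPH, each at 0.5 mg/mL final. After 16 h at 37 C, LiveBLAzer substrate was added for 2 h.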

[8] = p53 small molecule agonists, cell-based qHTS assay with rat liver microsomes: qHTS cell viability counter screen (AID 1963580); also: nearly all actives have a fitted effect of over 45% in size
Summary of the method: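 Cytotoxicity counter screen: intracellular ATP measured by CellTiter-Glo luminescence in the same wells as the beta-lactamase reporter read, on HCT-116 p53RE-bla cells exposed 16 h at 37 C to compounds with rat liver microsomes and NADPH, each 0.5 mg/mL final.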

[9] = p53 small molecule agonists, cell-based qHTS assay: qHTS cell viability counter screen (AID 1963581); also: nearly all actives have a fitted effect of over 45% in size
Summary of the method: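 qHTS counter screen: 16 h compound exposure at 37 C of p53RE-bla HCT-116 cells (4,000 per well, seeded 5 h prior), cell viability by ATP luminescence.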

[10] = p53 small molecule agonists, cell-based qHTS assay (AID 1963582; active = well fitted activation curve with a large enough effect in the signal ratio in the repeat runs, not every such curve was filed as active; the % refers to the signal ratio)
Summary of the method: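 Measured: fluorescence from cleaved LiveBLAzer substrate. System: p53RE-bla cells, 16 h compound treatment at 37 C, 2 h substrate step at room temperature.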

[11] = target: 5-hydroxytryptamine receptor 2A (Homo sapiens) (UniProt P28223); test: 5-hydroxytryptamine receptor 2A (HTR2A) small molecule antagonists, cell-based qHTS assay (AID 1963586); also: nearly all actives have a fitted effect of over 45% in size
Sequence of 5-hydroxytryptamine receptor 2A (Homo sapiens) (P28223 whole entry, looked up): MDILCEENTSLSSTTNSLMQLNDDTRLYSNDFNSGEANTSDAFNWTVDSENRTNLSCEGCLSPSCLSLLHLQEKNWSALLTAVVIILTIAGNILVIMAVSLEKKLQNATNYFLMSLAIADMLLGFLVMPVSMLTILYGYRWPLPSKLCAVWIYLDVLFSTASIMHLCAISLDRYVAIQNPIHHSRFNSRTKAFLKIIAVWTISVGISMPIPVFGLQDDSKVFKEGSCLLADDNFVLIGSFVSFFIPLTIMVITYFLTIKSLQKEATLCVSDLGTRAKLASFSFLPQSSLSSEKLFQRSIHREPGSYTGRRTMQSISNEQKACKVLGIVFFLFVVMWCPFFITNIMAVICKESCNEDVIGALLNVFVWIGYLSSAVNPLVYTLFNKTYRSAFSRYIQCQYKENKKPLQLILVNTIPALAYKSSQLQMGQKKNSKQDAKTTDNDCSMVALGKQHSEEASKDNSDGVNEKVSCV
Summary of the method: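 CHO cells stably expressing human HTR2A were plated for 18 h at 37 C, then loaded with calcium dye for 1 h. Compounds were preincubated 5 min at room temperature before DOI (4 nM solution) was added. Kinetic fluorescence was read for 3 min.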

[12] = target: 5-hydroxytryptamine receptor 2A (Homo sapiens) (UniProt P28223); test: 5-hydroxytryptamine receptor 2A (HTR2A) small molecule agonists, cell-based qHTS assay (AID 1963587); also: nearly all actives have a fitted effect of over 30% in size
Summary of the method: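 CHO cells stably expressing human HTR2A, plated 18 h, loaded with calcium dye 1 h at 37 C. Agonist mode: compounds added and intracellular calcium fluorescence recorded kinetically for 2 min at 1 sec intervals.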

[13] = target: Muscarinic acetylcholine receptor M1 (Homo sapiens) (UniProt P11229); test: Cholinergic receptor muscarinic 1 (CHRM1) small molecule antagonists, cell-based qHTS assay (AID 1963588); also: nearly all actives have a fitted effect of over 40% in size
Sequence of Muscarinic acetylcholine receptor M1 (Homo sapiens) (P11229 whole entry, looked up): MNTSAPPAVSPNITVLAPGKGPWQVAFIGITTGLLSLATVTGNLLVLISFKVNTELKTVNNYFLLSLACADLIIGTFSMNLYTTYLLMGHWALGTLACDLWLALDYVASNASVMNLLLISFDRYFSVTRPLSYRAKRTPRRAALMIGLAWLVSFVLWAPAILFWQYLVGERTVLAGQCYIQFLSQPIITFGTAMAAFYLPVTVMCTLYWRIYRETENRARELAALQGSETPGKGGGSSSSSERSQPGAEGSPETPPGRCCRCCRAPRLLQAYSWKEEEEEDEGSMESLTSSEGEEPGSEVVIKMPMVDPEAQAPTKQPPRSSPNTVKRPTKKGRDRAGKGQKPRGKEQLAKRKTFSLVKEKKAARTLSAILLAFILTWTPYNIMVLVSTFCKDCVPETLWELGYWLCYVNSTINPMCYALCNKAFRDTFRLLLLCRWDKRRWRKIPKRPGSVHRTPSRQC
Summary of the method: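 Compounds were tested at 15 concentrations in three independent runs. Dye-loaded CHRM1-CHO cells were exposed 5 min at room temperature before stimulation by acetylcholine added at 50nM. Intracellular calcium was read kinetically on FDSS for 3 min.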

[14] = cAMP Responsive Elements (CRE) small molecule agonists, cell-based qHTS assay (AID 1963590)
Summary of the method: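 Test agents in DMSO were incubated 3 h at 37 C/5% CO2 with CRE-bla HEK 293T cells seeded 18 h earlier; LiveBLAzer B/G FRET substrate was added and read after 2 h at room temperature.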

[15] = cAMP Responsive Elements (CRE) small molecule antagonists, cell-based qHTS assay (AID 1963591; active = well fitted inhibition curve with a large enough effect in the signal ratio in the repeat runs, not every such curve was filed as active; the % refers to the signal ratio)
Summary of the method: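 Reporter line CRE-bla HEK 293T in dialyzed-FBS DMEM; cells preincubated 18 h, treated 3 h with compound plus NKH477 (0.25 uM final); LiveBLAzer FRET, 2 h RT.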

[16] = target: Beta-2 adrenergic receptor (Homo sapiens) (UniProt P07550); test: Adrenergic beta2 receptor (ADRB2) small molecule antagonists, cell-based qHTS assay (AID 1963592); also: series mostly up to about 92 µM; nearly all actives have a fitted effect of over 50% in size
Sequence of Beta-2 adrenergic receptor (Homo sapiens) (P07550 whole entry, looked up): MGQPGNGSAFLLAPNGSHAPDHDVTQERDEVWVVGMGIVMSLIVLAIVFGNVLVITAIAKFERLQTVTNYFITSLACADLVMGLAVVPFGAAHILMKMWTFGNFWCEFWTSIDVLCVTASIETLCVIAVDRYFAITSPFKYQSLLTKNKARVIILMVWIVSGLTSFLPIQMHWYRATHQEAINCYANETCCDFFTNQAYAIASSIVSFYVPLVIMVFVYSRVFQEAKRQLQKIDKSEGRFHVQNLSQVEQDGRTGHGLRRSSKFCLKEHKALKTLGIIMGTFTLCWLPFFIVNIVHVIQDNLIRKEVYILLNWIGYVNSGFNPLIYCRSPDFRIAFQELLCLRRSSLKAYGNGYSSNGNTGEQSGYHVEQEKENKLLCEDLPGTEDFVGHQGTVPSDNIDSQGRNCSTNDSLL
Summary of the method: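 Assay format: CHO-ADRB2 cells, 18-20hr seeding at 37C/5% CO2, then compound plus 1nM isoproterenol agonist mix for 0.5hr RT. Homogeneous time-resolved fluorescence cAMP detection after 1hr, expressed as 665/615 nm ratio.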

[17] = target: Beta-2 adrenergic receptor (Homo sapiens) (UniProt P07550); test: Adrenergic beta2 receptor (ADRB2) small molecule agonists, cell-based qHTS assay (AID 1963593);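 also: CHO cells stably overexpressing human ADRB2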
Summary of the method: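 CHO cells stably over-expressing ADRB2 were plated overnight at 37C, then dosed with compounds plus a stimulation mix containing 100uM IBMX and 25uM Ro-20-1724 for 0.5hr at room temperature. cAMP was measured by HTRF competition, 1hr.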

[18] = target: D(2) dopamine receptor (Homo sapiens) (UniProt P14416); test: Dopamine D2 receptor (DRD2) small molecule agonists, cell-based qHTS assay (AID 1963594); also: nearly all actives have a fitted effect of over 35% in size
Sequence of D(2) dopamine receptor (Homo sapiens) (P14416 whole entry, looked up): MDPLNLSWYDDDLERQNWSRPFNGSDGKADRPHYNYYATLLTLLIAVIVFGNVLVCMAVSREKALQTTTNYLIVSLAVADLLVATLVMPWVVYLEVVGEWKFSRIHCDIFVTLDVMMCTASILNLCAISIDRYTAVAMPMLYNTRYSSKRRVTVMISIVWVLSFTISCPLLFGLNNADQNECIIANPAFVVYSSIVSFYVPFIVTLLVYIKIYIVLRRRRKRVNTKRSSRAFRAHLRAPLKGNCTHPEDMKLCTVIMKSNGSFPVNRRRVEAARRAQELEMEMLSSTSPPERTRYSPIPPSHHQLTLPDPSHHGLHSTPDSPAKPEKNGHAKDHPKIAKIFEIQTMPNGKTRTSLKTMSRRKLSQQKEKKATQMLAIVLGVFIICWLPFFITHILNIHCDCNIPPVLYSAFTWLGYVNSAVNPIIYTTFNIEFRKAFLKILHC
Summary of the method: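 HEK293 cells stably expressing human DRD2, pre-treated with PDE inhibitor Ro20-1724 (0.1 mM final) and compound 10 min at room temperature, then stimulated with NKH477 (200nM […]) for 30 min. cAMP read by HTRF (665/620 nm).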

[19] = target: D(2) dopamine receptor (Homo sapiens) (UniProt P14416); test: Dopamine D2 receptor (DRD2) small molecule antagonists, cell-based qHTS assay (AID 1963595; active = well fitted inhibition curve with a large enough effect in the signal ratio in the repeat runs, with a control signal flat; the % refers to the signal ratio)
Summary of the method: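 HEK293 cells stably expressing DRD2, preincubated with 0.1 mM Ro20-1724 and compounds 10 min, were stimulated with 200 nM NKH477 plus 12 nM quinpirole for 30 min at room temperature; cAMP measured by HTRF (665/620 nm).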

[20] = p53 small molecule agonists, cell-based qHTS assay with human liver microsomes: qHTS cell viability counter screen (AID 1963579); also: nearly all actives have a fitted effect of over 45% in size
Summary of the method: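 Cytotoxicity counter screen: p53RE-bla, 4,000 cells/well; 5 h settle, 37 C/5% CO2; cpd + HLM 0.5 mg/mL + NADPH 0.5 mg/mL (final); 16 h, 37 C; CellTiter-Glo, 30 min RT, luminescence.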

Measured: Potency

CCc1cccc(CC)c1N
inactive: [1] | [2] | [3] | [4] | [5] | [6] | [7] | [8] | [9] | [10] | [11] | [12] | [13] | [14] | [15] | [16] | [17] | [18] | [19]

C=CCCCCCCCCC(=O)O
inactive: [1] | [2] | [3] | [4] | [5] | [6] | [7] | [8] | [9] | [10] | [11] | [12] | [13] | [15] | [16] | [17] | [18] | [19]

C=CCNCC=C
inactive: [1] | [2] | [3] | [4] | [5] | [6] | [20] | [8] | [9] | [10] | [11] | [12] | [13] | [14] | [15] | [16] | [17] | [18] | [19]

C=C(C)C(=O)OCCCCCCCCCCCC
inactive: [1] | [2] | [3] | [4] | [5] | [6] | [7] | [20] | [9] | [10] | [11] | [13] | [14] | [15] | [16] | [18]

CC(=O)OCc1ccc2c(c1)OCO2
inactive: [1] | [2] | [3] | [4] | [5] | [6] | [7] | [20] | [9] | [10] | [12] | [13] | [14] | [15] | [16] | [17] | [18] | [19]

Cc1[nH]c(=O)c(C#N)cc1-c1ccncc1
inactive: [1] | [2] | [3] | [4] | [5] | [6] | [7] | [8] | [9] | [14] | [15] | [16] | [17] | [18] | [19]

C[C@]12CC[C@@H]3c4ccc(O)cc4CC[C@H]3[C@@H]1CC[C@@H]2O
inactive: [1] | [2] | [3] | [4] | [5] | [6] | [7] | [20] | [10] | [14] | [15] | [16] | [18] | [19]
